Experimental data taken from PubChem BioAssay (EPA / NIEHS).
Inconclusive results are not listed. Activity calls are given as the source filed them. Rule for the calls, unless noted: active = hit-call score of the fitted dose curve at least 0.9, where 1 is the maximum; inconclusive = response in the unintended direction; inactive = score below 0.9.

How the values were obtained:
[1] = read-out: Intercellular Adhesion Molecule 1 (ICAM1), ICAM1 (gene 3383); assay: BSK_3C_ICAM1: BioMAP Diversity Plus: 3C Assay for Intercellular Adhesion Molecule 1 (ICAM1) Biomarker Activity (AID 2283003; active = hit-call score of the fitted dose curve at least 0.9, where 1 is the maximum; inactive = score below 0.9); details: primary human endothelial cells (HUVEC); actives raise or lower the signal
Method in brief: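 Chemicals are dosed onto primary human umbilical vein endothelium (3C system). After 24 h, ICAM-1 is measured by ELISA, and responses are fitted bidirectionally relative to DMSO.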

[2] = BSK_3C_Proliferation: Cell Proliferation Assessment in the BioMAP Diversity Plus: 3C Assay (AID 2283006; active = hit-call score of the fitted dose curve at least 0.9, where 1 is the maximum; inactive = score below 0.9;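 for AC50: potency may reflect either rise or fall in cell number versus DMSO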); details: primary human endothelial cells (HUVEC)
Method in brief: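 Cells (human umbilical vein endothelial, sub-confluent) receive test chemical; after 48 h they are fixed in 10% trichloroacetic acid, stained with 0.1% SRB and read at 560 nm. Activity is referenced to DMSO, fitting increases and decreases.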

[3] = molecular target: Peroxisome proliferator-activated receptor gamma (Homo sapiens) (UniProt P37231); assay: ATG_PPARg_TRANS: Attagene TRANS-FACTORIAL HepG2 Assay for human Peroxisome Proliferator-activated Receptor-gamma (PPARg) (AID 2283007)
Sequence of Peroxisome proliferator-activated receptor gamma (Homo sapiens) (P37231 whole entry, looked up, the tested form may be a part): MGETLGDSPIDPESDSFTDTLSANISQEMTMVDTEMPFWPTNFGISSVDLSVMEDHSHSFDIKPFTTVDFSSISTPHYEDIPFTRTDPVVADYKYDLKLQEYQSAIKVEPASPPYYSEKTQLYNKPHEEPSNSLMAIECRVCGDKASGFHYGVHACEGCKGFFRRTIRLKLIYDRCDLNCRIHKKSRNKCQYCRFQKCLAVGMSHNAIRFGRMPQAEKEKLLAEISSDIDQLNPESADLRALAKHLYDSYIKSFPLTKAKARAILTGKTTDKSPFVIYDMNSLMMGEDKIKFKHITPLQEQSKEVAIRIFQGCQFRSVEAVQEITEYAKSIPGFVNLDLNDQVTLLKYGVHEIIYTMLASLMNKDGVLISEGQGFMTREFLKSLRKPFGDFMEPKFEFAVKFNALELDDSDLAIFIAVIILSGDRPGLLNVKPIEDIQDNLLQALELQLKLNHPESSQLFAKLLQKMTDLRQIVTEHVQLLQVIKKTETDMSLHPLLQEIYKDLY
Method in brief: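 Read-out: reporter mRNA induction, detected by fluorescence after RT-PCR and capillary electrophoresis. Transiently transfected human HepG2 liver cells carrying a chimeric NR-Gal4 construct were dosed for 24 h; activity was fitted upward relative to DMSO.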

[4] = molecular target: Nuclear receptor subfamily 1 group I member 2 (Homo sapiens) (UniProt O75469); assay: ATG_PXR_TRANS: Attagene TRANS-FACTORIAL HepG2 Assay for human Pregnane X Receptor (PXR) (AID 2283008)
Sequence of Nuclear receptor subfamily 1 group I member 2 (Homo sapiens) (O75469 whole entry, looked up, the tested form may be a part): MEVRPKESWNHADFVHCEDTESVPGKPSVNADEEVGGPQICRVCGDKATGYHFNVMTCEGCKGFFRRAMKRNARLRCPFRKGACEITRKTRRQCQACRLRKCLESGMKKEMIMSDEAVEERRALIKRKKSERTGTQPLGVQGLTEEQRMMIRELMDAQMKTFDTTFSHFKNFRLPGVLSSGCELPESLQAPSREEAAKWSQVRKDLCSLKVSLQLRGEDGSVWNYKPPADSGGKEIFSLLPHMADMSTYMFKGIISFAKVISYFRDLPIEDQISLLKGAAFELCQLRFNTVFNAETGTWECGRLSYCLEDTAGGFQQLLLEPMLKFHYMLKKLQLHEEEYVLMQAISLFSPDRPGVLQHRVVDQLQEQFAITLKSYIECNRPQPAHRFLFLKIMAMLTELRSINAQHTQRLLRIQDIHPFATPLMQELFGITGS
Method in brief: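 Trans-factorial format: exogenous NR-Gal4 fusion activity, not endogenous factor, in transfected human HepG2 liver cells. After 24 h dosing, RNA isolated, reverse-transcribed, amplified and resolved by capillary electrophoresis; induction scored versus DMSO.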

[5] = molecular target: human RAR-related Orphan Receptor gamma (RORg), RORC (gene 6097) (UniProt P51449); assay: ATG_RORg_TRANS: Attagene TRANS-FACTORIAL HepG2 Assay for human RAR-related Orphan Receptor gamma (RORg) (AID 2283011)
Sequence of human RAR-related Orphan Receptor gamma (RORg), RORC (gene 6097) (P51449 whole entry, looked up, the tested form may be a part): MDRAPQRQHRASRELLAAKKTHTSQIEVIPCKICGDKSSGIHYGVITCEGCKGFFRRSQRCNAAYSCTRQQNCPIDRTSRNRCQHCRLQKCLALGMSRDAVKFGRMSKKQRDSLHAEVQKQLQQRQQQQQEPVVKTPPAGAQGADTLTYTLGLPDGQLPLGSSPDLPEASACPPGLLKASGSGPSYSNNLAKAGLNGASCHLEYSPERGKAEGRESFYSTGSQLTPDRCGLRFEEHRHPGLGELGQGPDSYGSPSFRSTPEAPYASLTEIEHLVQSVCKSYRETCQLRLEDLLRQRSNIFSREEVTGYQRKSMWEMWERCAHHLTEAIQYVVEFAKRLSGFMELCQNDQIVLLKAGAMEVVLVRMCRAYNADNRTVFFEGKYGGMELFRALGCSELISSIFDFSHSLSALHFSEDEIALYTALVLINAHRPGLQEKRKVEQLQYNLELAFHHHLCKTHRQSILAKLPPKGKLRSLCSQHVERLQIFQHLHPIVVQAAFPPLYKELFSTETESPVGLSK
Method in brief: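 Transient MRTU transfection of HepG2 (TRANS format, exogenous NR-Gal4 chimera). 24 h dosing. Total RNA → oligo(dT) RT → PCR → 6-FAM labelling → HpaI cut → CE. Gain vs DMSO.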

[6] = molecular target: Retinoic acid receptor RXR-alpha (Homo sapiens) (UniProt P19793); assay: ATG_RXRa_TRANS: Attagene TRANS-FACTORIAL HepG2 Assay for human Retinoid X Receptor alpha (RXRa) (AID 2283012)
Sequence of Retinoic acid receptor RXR-alpha (Homo sapiens) (P19793 whole entry, looked up, the tested form may be a part): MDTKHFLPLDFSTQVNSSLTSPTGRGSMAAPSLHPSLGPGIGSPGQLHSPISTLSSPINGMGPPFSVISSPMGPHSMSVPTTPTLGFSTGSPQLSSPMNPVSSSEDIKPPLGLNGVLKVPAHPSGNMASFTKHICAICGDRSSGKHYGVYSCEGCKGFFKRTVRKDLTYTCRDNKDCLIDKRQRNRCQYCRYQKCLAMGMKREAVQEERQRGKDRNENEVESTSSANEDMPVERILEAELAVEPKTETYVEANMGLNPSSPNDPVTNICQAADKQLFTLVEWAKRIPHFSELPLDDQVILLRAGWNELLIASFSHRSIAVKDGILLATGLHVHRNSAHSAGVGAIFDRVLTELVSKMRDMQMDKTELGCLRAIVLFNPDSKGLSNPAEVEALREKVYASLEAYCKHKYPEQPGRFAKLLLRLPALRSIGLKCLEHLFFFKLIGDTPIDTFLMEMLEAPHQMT
Method in brief: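 Measures exogenous chimeric NR-GAL4 activity in transfected HepG2 liver cells after 24 h of dosing. Induced reporter mRNA was detected by RT-PCR with capillary electrophoresis, and gain of signal was analysed against DMSO.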

[7] = read-out: E-selectin (Homo sapiens) (UniProt P16581); assay: BSK_3C_Eselectin: BioMAP Diversity Plus: 3C Assay for Eselectin Biomarker Activity (AID 2283015; active = hit-call score of the fitted dose curve at least 0.9, where 1 is the maximum; inactive = score below 0.9;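 note: cell surface E-selectin protein quantified by ELISA 24 h after dosing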); details: primary human endothelial cells (HUVEC); actives raise or lower the signal
Method in brief: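 HUVEC, 3C stimulation; compound exposure 24 h; E-selectin by ELISA; gain- or loss-of-signal fitted bidirectionally vs DMSO baseline.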

[8] = read-out: Interleukin-1 alpha (IL1a), IL1A (gene 3552); assay: BSK_BE3C_IL1a: BioMAP Diversity Plus: BE3C Assay for Interleukin-1 alpha (IL1a) Biomarker Activity (AID 2283016; active = hit-call score of the fitted dose curve at least 0.9, where 1 is the maximum; inactive = score below 0.9); details: primary human bronchial epithelial cells; actives raise or lower the signal
Method in brief: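 Signal from IL-1a ELISA, taken 24 h after chemical dosing of human bronchial epithelial cells, is compared with DMSO as baseline using bidirectional curve fitting.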

[9] = read-out: Monocyte Chemoattractant Protein-1 (MCP1), CCL2 (gene 6347); assay: BSK_3C_MCP1: BioMAP Diversity Plus: 3C Assay for Monocyte Chemoattractant Protein-1 (MCP1) Biomarker Activity (AID 2283017; active = hit-call score of the fitted dose curve at least 0.9, where 1 is the maximum; inactive = score below 0.9); details: primary human endothelial cells (HUVEC); actives raise or lower the signal
Method in brief: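 HUVEC, 3C system; 24 h chemical exposure; MCP-1 by ELISA; bidirectional curve fit vs DMSO baseline.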

[10] = read-out: Monocyte Chemoattractant Protein-1 (MCP1), CCL2 (gene 6347); assay: BSK_4H_MCP1: BioMAP Diversity Plus: 4H Assay for Monocyte Chemoattractant Protein-1 (MCP1) Biomarker Activity (AID 2283018; active = hit-call score of the fitted dose curve at least 0.9, where 1 is the maximum; inactive = score below 0.9); details: primary human endothelial cells (HUVEC); actives raise or lower the signal
Method in brief: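 Endothelial cells from umbilical vein were treated with test chemical, then after 24 h MCP-1 levels were quantified by ELISA; endpoint values came from bidirectional fitting with DMSO as baseline of activity.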

[11] = read-out: Human Leukocyte Antigen - DR isotype (HLADR), HLA-DRA (gene 3122); assay: BSK_3C_HLADR: BioMAP Diversity Plus: 3C Assay for Human Leukocyte Antigen - DR isotype (HLADR) Biomarker Activity (AID 2283019; active = hit-call score of the fitted dose curve at least 0.9, where 1 is the maximum; inactive = score below 0.9); details: primary human endothelial cells (HUVEC); actives raise or lower the signal
Method in brief: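 HUVEC, 3C stimulation, 24 h post-dose; HLA-DR by ELISA; bidirectional curve fit vs DMSO baseline; gain or loss of signal scored.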

[12] = read-out: Interleukin-8 (IL8), CXCL8 (gene 3576); assay: BSK_3C_IL8: BioMAP Diversity Plus: 3C Assay for Interleukin-8 (IL8) Biomarker Activity (AID 2283020; active = hit-call score of the fitted dose curve at least 0.9, where 1 is the maximum; inactive = score below 0.9); details: primary human endothelial cells (HUVEC); actives raise or lower the signal
Method in brief: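 Endothelial primary cells of human umbilical vein origin are dosed with chemical; after 24 h the IL-8 biomarker is measured by ELISA, and concentration–response is fitted in both directions versus DMSO.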

[13] = read-out: Monokine induced gamma interferon (MIG), CXCL9 (gene 4283); assay: BSK_3C_MIG: BioMAP Diversity Plus: 3C Assay for Monokine induced gamma interferon (MIG) Biomarker Activity (AID 2283021; active = hit-call score of the fitted dose curve at least 0.9, where 1 is the maximum; inactive = score below 0.9); details: primary human endothelial cells (HUVEC); actives raise or lower the signal
Method in brief: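 Endothelial primary cells (human umbilical vein) are dosed with test chemical in the 3C system. MIG levels are measured by ELISA at 24 h and fitted in both directions relative to DMSO.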

[14] = molecular target: human Peroxisome Proliferator-activated Receptor delta (PPARd), PPARD (gene 5467) (UniProt Q03181); assay: ATG_PPARd_TRANS: Attagene TRANS-FACTORIAL HepG2 Assay for human Peroxisome Proliferator-activated Receptor delta (PPARd) (AID 2283002)
Sequence of human Peroxisome Proliferator-activated Receptor delta (PPARd), PPARD (gene 5467) (Q03181 whole entry, looked up, the tested form may be a part): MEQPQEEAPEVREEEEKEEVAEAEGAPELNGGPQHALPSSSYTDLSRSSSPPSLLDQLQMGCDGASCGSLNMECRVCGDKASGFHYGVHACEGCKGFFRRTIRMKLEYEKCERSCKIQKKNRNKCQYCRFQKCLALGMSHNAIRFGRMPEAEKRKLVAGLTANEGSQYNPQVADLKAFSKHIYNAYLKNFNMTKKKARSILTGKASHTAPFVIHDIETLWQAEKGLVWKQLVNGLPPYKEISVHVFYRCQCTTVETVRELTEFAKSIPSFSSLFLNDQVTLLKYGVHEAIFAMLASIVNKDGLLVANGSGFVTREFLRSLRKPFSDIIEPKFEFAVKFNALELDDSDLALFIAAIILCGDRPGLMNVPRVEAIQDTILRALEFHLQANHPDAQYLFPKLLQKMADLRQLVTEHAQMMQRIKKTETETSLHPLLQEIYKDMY
Method in brief: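 Transient HepG2 transfection (multiple GAL4-UAS RTUs, chimeric receptor-Gal4); 24 h dosing; total RNA → oligo(dT) RT → PCR → 6-FAM primer extension → HpaI cut → CE. Positive direction vs DMSO.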

[15] = molecular target: human RAR-related Orphan Receptor beta (RORb), RORB (gene 6096) (UniProt Q92753); assay: ATG_RORb_TRANS: Attagene TRANS-FACTORIAL HepG2 Assay for human RAR-related Orphan Receptor beta (RORb) (AID 2283010)
Sequence of human RAR-related Orphan Receptor beta (RORb), RORB (gene 6096) (Q92753 whole entry, looked up, the tested form may be a part): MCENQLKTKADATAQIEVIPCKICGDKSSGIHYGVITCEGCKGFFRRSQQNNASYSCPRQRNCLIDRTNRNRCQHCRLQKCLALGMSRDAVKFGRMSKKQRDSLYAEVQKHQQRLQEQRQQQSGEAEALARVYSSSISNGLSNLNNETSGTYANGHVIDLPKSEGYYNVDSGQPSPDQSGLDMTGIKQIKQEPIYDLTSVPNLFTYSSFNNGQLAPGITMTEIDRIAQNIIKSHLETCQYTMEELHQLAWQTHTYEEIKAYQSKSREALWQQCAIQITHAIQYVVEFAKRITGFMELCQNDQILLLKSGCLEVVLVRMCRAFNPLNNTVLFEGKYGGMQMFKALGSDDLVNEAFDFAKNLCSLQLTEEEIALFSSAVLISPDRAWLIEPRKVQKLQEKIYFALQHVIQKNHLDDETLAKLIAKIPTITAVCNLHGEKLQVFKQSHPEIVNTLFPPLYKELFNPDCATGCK
Method in brief: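 Transfect HepG2 with multiple GAL4-UAS reporter transcription units; dose chemicals for 24 h; isolate RNA, reverse-transcribe and PCR-amplify reporter sequences; label, digest and resolve fragments by capillary electrophoresis; fit increases relative to DMSO.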

[16] = molecular target: human Retinoid X Receptor beta (RXRb), RXRB (gene 6257) (UniProt P28702); assay: ATG_RXRb_TRANS: Attagene TRANS-FACTORIAL HepG2 Assay for human Retinoid X Receptor beta (RXRb) (AID 2283013)
Sequence of human Retinoid X Receptor beta (RXRb), RXRB (gene 6257) (P28702 whole entry, looked up, the tested form may be a part): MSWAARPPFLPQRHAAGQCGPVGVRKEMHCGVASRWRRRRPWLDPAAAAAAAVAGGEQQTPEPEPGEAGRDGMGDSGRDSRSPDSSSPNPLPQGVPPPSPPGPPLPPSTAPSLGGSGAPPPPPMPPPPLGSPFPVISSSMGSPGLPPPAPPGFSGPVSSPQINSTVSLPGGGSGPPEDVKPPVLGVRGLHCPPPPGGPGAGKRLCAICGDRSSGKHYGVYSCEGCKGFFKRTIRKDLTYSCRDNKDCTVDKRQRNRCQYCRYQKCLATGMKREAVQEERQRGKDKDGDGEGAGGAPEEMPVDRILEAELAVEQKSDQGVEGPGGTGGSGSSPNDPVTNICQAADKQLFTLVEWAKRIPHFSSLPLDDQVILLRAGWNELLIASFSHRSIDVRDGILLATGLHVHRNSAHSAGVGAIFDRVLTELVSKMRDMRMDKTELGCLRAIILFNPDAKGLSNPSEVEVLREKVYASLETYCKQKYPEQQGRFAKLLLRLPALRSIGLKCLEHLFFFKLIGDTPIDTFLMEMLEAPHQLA
Method in brief: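 Chimeric receptor-Gal4 activity was assessed in transiently transfected human HepG2 cells after 24 h exposure. Transcripts from GAL4-UAS reporters were quantified by fluorescent RT-PCR and capillary electrophoresis, with DMSO as negative control and baseline.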

[17] = molecular target: human Thyroid Receptor alpha (THRa1), THRA (gene 7067) (UniProt P10827); assay: ATG_THRa1_TRANS: Attagene TRANS-FACTORIAL HepG2 Assay for human Thyroid Receptor alpha (THRa1) (AID 2283014)
Sequence of human Thyroid Receptor alpha (THRa1), THRA (gene 7067) (P10827 whole entry, looked up, the tested form may be a part): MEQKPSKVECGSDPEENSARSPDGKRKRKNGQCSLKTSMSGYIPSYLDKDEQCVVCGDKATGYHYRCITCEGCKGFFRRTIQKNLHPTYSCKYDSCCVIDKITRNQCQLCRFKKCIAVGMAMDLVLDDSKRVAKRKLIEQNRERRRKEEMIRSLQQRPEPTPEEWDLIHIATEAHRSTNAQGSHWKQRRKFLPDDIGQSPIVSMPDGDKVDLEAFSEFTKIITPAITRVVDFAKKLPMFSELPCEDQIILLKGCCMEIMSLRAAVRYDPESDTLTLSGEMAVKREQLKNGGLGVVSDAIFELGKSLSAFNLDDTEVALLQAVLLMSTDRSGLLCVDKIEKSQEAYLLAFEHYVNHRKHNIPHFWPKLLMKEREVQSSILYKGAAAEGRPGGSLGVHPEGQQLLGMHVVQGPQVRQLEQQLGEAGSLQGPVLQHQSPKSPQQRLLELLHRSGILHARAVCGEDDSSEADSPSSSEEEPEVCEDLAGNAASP
Method in brief: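 Transient HepG2 transfection, NR-Gal4 chimera driving GAL4-UAS reporters; 24 h compound exposure; total RNA, oligo(dT) RT, PCR, fluorescent primer extension, capillary electrophoresis. Upward direction vs DMSO control.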

Measured: AC50

Sequence of E-selectin (Homo sapiens) (P16581 whole entry, looked up): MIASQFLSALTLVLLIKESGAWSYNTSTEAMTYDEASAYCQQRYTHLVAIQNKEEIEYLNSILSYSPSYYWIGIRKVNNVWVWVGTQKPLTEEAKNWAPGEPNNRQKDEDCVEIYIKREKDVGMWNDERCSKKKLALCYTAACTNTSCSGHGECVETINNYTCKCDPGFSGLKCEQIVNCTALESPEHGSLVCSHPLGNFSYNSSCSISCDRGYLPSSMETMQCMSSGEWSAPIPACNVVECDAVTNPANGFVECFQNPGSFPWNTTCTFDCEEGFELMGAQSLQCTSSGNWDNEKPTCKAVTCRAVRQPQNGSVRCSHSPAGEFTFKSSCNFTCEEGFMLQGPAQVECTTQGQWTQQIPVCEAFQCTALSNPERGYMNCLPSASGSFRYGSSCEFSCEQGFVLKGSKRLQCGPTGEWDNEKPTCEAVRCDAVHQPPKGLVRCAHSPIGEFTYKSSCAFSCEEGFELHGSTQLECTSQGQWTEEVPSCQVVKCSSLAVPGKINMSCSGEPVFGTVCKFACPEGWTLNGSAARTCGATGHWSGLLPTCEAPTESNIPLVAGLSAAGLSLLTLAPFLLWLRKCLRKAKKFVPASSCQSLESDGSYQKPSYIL

O=P(c1ccccc1)(c1ccccc1)c1ccccc1
active: [4] 0.325 µM
not listed: [14] | [15] | [16] | [17]
inactive: all other assays above

CCC(C)(O)CCC=C(C)C (stereo not drawn)
inactive: [14] | [4] | [15] | [6]

BrC1CCC(Br)C(Br)CCC(Br)C(Br)CCC1Br (stereo not drawn)
active: [2] 4.72 µM | [4] 2.86 µM | [16] 8.67 µM | [9] 4.64 µM | [10] 1.58 µM | [11] 3.33 µM | [12] 4.7 µM
not listed: [5] | [7] | [14]
inactive: all other assays above

CC(C)Oc1ccccc1O
active: [4] 27.4 µM
not listed: [5] | [6] | [14] | [16]
inactive: all other assays above

CC1(C)[C@H]2CC[C@]1(C)[C@H](O)C2
inactive: [14] | [4] | [15] | [16]

CC(=O)Nc1ccccc1O
not listed: [7] | [14] | [15] | [17]
inactive: all other assays above

CN(C)C(=N)N=C(N)N
inactive: [14] | [4] | [17]

COc1cccc(OC)c1
inactive: [14] | [3] | [5]

CCCCCCCCCCN
inactive: [14] | [6] | [16]

CSc1nc(NC2CC2)nc(NC(C)(C)C)n1
inactive: [14] | [17]
active: [3] 31.9 µM | [4] 1.05 µM | [16] 22.7 µM

COC(=O)c1ccc(C)cc1
active: [4] 9.06 µM | [16] 14.3 µM
not listed: [3] | [5] | [7] | [14]
inactive: all other assays above
